High-throughput results from PubChem BioAssay.
Sampled rows, rich in hits. Any-hit rate of the full collection: about 12%.
HP1b binding inh: HTS for Inhibitors of HP1-beta Chromodomain Interactions with Methylated Histone Tails | AlphaScreen HP1-beta / biotin-H3K9me3 peptide binding | 390,000 tested, 0.56% active | Chromobox protein homolog 1 (Homo sapiens), P83916 | AID 540317, 2011 | Potency, µM (top dose mostly 114 µM), for inactives: at the top dose activity change, negative = inhibition, usual class: inhibitors; note: potency is the fitted concentration of half-maximal effect; nearly all actives have a fitted effect of over 70% in size
Target sequence (P83916 whole entry, looked up): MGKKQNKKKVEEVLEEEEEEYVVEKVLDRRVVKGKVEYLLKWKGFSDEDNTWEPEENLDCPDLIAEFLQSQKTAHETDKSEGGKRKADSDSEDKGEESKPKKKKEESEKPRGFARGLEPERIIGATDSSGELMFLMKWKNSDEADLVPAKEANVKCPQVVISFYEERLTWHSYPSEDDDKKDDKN
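HP1-beta protein (50 nM final) preincubated 30 min at room temperature with biotinylated H3(1-18)K9me3 peptide (50 nM) in PBS pH 7.4, 0.01% Tween-20, then compound added for 30 min. AlphaScreen streptavidin donor/nickel chelate acceptor beads (10 ug/mL final), 30 min dark, luminescence read.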
BAZ2B inh: qHTS Assay for Inhibitors of BAZ2B. Bromodomain adjacent to zinc finger domain protein 2B (Homo sapiens), Q9UIF8. AlphaScreen BAZ2B-H3K14Ac peptide displacement. Potency, µM (series often up to 114 µM), without a hit: at the highest dose activity change, negative = inhibition, most hits filed as inhibitors. 360,000 tested, 4.4% active; note: potency is the fitted concentration of half-maximal effect; % is set by controls: 0 for no effect and ±100 for the full control effect; nearly all actives have a fitted effect of over 60% in size
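In this displacement format the biotinylated H3(5-23) peptide acetylated at Lys14 serves as ligand at 50 nM, with BAZ2B at 50 nM in PBS pH 7.4 containing 0.01% Tween-20. Donor and acceptor beads are 10 ug/mL final.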
G9a block: qHTS Assay for Inhibitors of Histone Lysine Methyltransferase G9a; Histone-lysine N-methyltransferase EHMT2 (Homo sapiens), Q96KQ7; G9a H3K9 monomethylation, AlphaScreen, 2 h; Potency, µM (doses to about 102 µM), without a hit: at the highest dose activity, negative = inhibition, most hits filed as inhibitors; 350,000 tested, 8.8% active; note: potency is the fitted concentration of half-maximal effect; % is set by controls: 0 for no effect and ±100 for the full control effect; nearly all actives have a fitted effect of over 75% in size
Target sequence (Q96KQ7 913-1193 limits assumed): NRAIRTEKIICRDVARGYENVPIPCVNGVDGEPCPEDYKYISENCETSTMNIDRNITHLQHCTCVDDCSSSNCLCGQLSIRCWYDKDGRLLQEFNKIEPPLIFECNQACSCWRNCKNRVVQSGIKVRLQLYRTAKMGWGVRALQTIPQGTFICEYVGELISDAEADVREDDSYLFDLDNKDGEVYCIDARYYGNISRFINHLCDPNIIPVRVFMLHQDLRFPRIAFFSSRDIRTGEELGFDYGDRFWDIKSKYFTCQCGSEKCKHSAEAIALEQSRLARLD
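AlphaScreen read-out: biotin-H3K9 peptide (500 nM) methylation by 20 nM enzyme with 20 uM SAM, 2 h at room temperature after 15 min compound preincubation; anti-monomethyl H3K9 antibody plus donor/acceptor beads, 10 min dark.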
JMJD2A Tudor: qHTS Assay for Inhibitors of JMJD2A-Tudor Domain; Lysine-specific demethylase 4A (Homo sapiens), O75164; AlphaScreen JMJD2A-Tudor / H3K4me3 peptide binding; Potency, µM (highest dose often 114 µM), for the others: at the top dose activity change, negative = inhibition, most hits filed as inhibitors; 390,000 tested, 4.4% active; AID 504339, 2011; note: potency is the fitted concentration of half-maximal effect; % is set by controls: 0 for no effect and ±100 for the full control effect; nearly all actives have a fitted effect of over 50% in size
PI5P4Ka inh: qHTS for Inhibitors of phosphatidylinositol 5-phosphate 4-kinase (PI5P4K) | Phosphatidylinositol 5-phosphate 4-kinase type-2 alpha (Homo sapiens), P48426 | PI5P4Kalpha enzyme, ADP-Glo luminescence, 60 min; active compounds read low | max response, % | 330,000 tested, 1.2% active | AID 652105, 2013; active = max response of -50% or lower; inconclusive = between -30% and -50%; inactive = -30% or higher; note: value at the top dose of about 77 µM; % is set by controls: 0 for no effect and ±100 for the full control effect
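ADP-Glo luminescence end-point read after a 60 min room-temperature kinase reaction of PI5P4Kalpha plus substrate, initiated with ATP at 5 microM final. Buffer: 0.038 M HEPES pH 7.4, EGTA, 0.1% CHAPS, 5% DMSO.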
PLK1 PBD block: qHTS for Inhibitors of PLK1-PDB (polo-like kinase 1 - polo-box domain): Primary Screen | Serine/threonine-protein kinase PLK1 (Homo sapiens), P53350 | AID 720504, 2013 | 360,000 tested, 2.8% active | Potency, µM, inactives show max response, negative = inhibition, hits mostly inhibitors | Plk1 PBD binding of FITC phosphopeptide, fluorescence polarization; note: potency is the fitted concentration of half-maximal effect; series mostly up to about 57 µM; % is set by controls: 0 for no effect and ±100 for the full control effect; nearly all actives have a fitted effect of over 65% in size
* marks the source's active call; other numbers are inactive results; ? = inconclusive; nt = not tested or not shown; [ ] = dose if it differs, or a comment. Unless noted, calls come from the whole dose curve; as a rule, active = well fitted curve in the direction sought with a large enough effect; inconclusive = small, poorly fitted or top-dose-only effect, or another doubt; inactive = no such curve, though single readings can be large; an effect the other way counts as inactive or inconclusive.

SMILES | HP1b binding inh | BAZ2B inh | G9a block | JMJD2A Tudor | PI5P4Ka inh | PLK1 PBD block
CCSc1ncc(Cl)c(C(=O)Nc2sc3c(c2C(=O)NCCCOC)CCCC3)n1 | 35.1% | 4.0% | 10.7%[59 µM] | -19.4% | nt | nt
Cc1ccc(OCC(=O)OCc2cc(=O)n3c(C)csc3n2)cc1 | 22.2% | -14.6% | 1.3%[59 µM] | -11.3% | nt | nt
Cc1ccc(C(=O)CSc2nc3c([nH]2)c(=O)n(C)c(=O)n3C)cc1 | 6.1% | -14.0% | 39.8µM* | -2.1% | -5.9 | -7.0%
O=C(Nc1ccc(Cl)cc1)NC1(C(=O)NCCCN2CCOCC2)CCCCC1 | 67.2% | 2.8% | -14.7%[12.7 µM] | 8.4%[11.4 µM] | 5.2 | -17.3%
COc1cccc(CC(=O)Nc2cccc3ccccc23)c1 | -4.3% | -1.4% | -1.3%[59 µM] | -13.4% | 2.7 | 0.0%
CCc1nnc(N/N=C/c2cc(C)c(C)cc2C)n1N | 40.0% | 1.2% | 79.4µM* | -11.6% | 6.5 | -5.2%
COc1cccc(-c2nc(CS(=O)CC(=O)NC(C)CCc3ccccc3)c(C)o2)c1 (configuration not stated) | 4.5%[57 µM] | -28.2% | ? | -17.1% | 0.0 | ?
Cc1cc(C)n2nc(C(=O)N3CCOCC3)nc2n1 | 22.1% | -7.7% | -30.5%[59 µM] | -4.7%[57.1 µM] | -7.1 | -14.8%
O=C(NC(=S)Nc1nc(-c2ccccc2)cs1)c1ccco1 | 9.7% | -24.9% | 27.5%[59 µM] | -8.4% | -2.8 | -8.0%
C/C(=N\Nc1ncc(Cl)cc1Cl)c1ccccn1 | 12.4% | 22.4µM* | 44.7µM* | ? | -4.5 | -5.7%
Cc1cccc(CSc2cccc3cccnc23)c1 | 148.3% | 62.1% | 178.2% | 19.7%[57.1 µM] | 2.8 | 10.6µM*
COc1cc(C)c(C)cc1S(=O)(=O)n1c(C)nc2ccccc21 | 16.2% | -32.7% | nt | ? | -15.1 | 26.7µM*
Cc1ccc(N(CC(=O)Nc2ccc(C)c(Cl)c2)S(=O)(=O)c2cccs2)cc1 | 47.1% | nt | -4.8%[59 µM] | 8.0% | nt | nt
O=C(OCn1nnc2ccccc2c1=O)c1ccc(F)c(S(=O)(=O)N2CCOCC2)c1 | nt | nt | nt | nt | -10.3 | -13.8%
COc1cc(/C=N/Nc2cccc(C)c2)ccc1OC(=O)c1cccs1 | 14.7% | -37.8% | 10µM* | ? | -6.7 | -9.0%
CC(C)CCN(C(=S)Nc1cccc(C(F)(F)F)c1)C(C)c1ccccn1 (configuration not stated) | 80.1% | 3.9% | 1.6%[12.7 µM] | 11.5% | 9.2 | -12.8%
CCC(C)(C)NC(=O)C(c1ccc(C)cc1)N(CCN1CCOCC1)C(=O)CNC(=O)c1cccs1 (configuration not stated) | -7.0% | -13.1% | nt | ? | -20.4 | 29.9µM*
CN(Cc1ccco1)c1cc(-c2ccc3c(c2)OCO3)ncn1 | nt | nt | 2.1%[0.501 µM] | nt | nt | nt
CCOc1c(Cl)cc(CNC(C)(C)CC(C)(C)C)cc1OC | 28.4% | 5.6% | -7.6%[2.33 µM] | -1.3% | nt | -9.5%
COc1ccc(NC(=O)Cn2c(=O)n(Cc3ccco3)c(=O)c3oc4ccccc4c32)cc1Cl | 14.4% | -0.4% | 0.8%[59 µM] | -15.4% | nt | nt
Cc1cccc(NC(=O)CSc2nnc(-c3ccco3)c(-c3ccco3)n2)c1 | ? | 50.1µM* | 8.91µM* | 39.8µM* | -61.3* | 26.7µM*
Fc1ccc(/C=N/n2c(C3CCCCC3)n[nH]c2=S)cc1 | ? | -37.7% | 7.08µM* | 56.2µM* | -0.9 | ?
ON(CCc1ccccn1)Cc1ccccc1 | 44.2% | nt | nt | -7.6% | 13.7 | 1.9%
COCCn1c(SCC(=O)c2c[nH]c3ccccc23)nc2cc(C(=O)NCC(C)C)ccc2c1=O | 18.1% | -5.1% | 4.5%[59 µM] | -14.6% | nt | nt
CCOC(=O)N1CCc2c(sc3c2c(=O)n(Cc2ccccc2)c(=O)n3CC(=O)Nc2ccc(C)c(C)c2)C1 | 15.7% | -11.3% | 0.6%[59 µM] | -18.9% | nt | nt
SMILES | HP1b binding inh | BAZ2B inh | G9a block | JMJD2A Tudor | PI5P4Ka inh | PLK1 PBD block
COc1ccc(CCNC(=O)CN2CCC(C)CC2)cc1OC | ? | 56.2µM* | ? | ? | 3.4 | -11.5%
COC(=O)c1cn(CC(=O)Nc2ccccc2C)c2ccccc12 | 32.7% | -5.6% | -1.4% | -10.5% | -0.4 | -12.6%
CSc1nc(NCCOCCO)c2sc3nc(-c4ccco4)c4c(c3c2n1)CCC4 | 14.5% | 44.7µM* | 15.8µM* | -21.9% | -9.6 | -6.2%
CCC(C)(C)NCC(=O)Nc1ccc(OC(F)(F)F)cc1 | 39.4% | -2.9% | -24.0%[59 µM] | -9.3% | 0.6 | -8.4%
OC1CN=C2CCCc3c2n(c2ccc(Cl)cc32)C1 (configuration not stated) | 24.3% | -37.2% | ? | -31.1% | -7.3 | -29.4%
O=C(Nc1sc2c(c1C(=O)O)CCCCC2)c1ccccc1 | ? | ? | nt | -28.4% | -21.0 | 18.9µM*
O=C(c1ccc(-n2cccn2)cc1)N1CCc2c([nH]c3ccccc23)C1c1ccccn1 (configuration not stated) | 9.8% | ? | ? | ? | 4.4 | -12.5%
CCc1ccc(NC(=O)N(Cc2c[nH]c3ccccc23)C2CCCCCC2)cc1 | 29.0% | nt | -31.8%[59 µM] | -16.0% | nt | nt
CCC(C)NCCOc1ccccc1C (configuration not stated) | ? | 50.1µM* | 2.82µM* | 3.16µM* | -5.2 | -5.4%
O=C(/C=C/c1ccco1)N/C(=C\c1ccco1)C(=O)NCCc1nc2ccccc2[nH]1 | 0.4% | ? | 44.7µM* | ? | -11.7 | -5.8%
COc1cccc2cc(C(=O)NCCc3c(C)[nH]c4ccc(Br)cc34)c(=O)oc12 | 30.4% | ? | -31.3%[59 µM] | -11.9% | nt | nt
Cc1sc(NC(=O)c2ccco2)c(CN2CCN(c3ccccn3)CC2)c1C | ? | ? | ? | ? | -0.4 | -0.7%
Fc1ccc(-c2nn3c(C4COc5ccccc5O4)nnc3s2)cc1 (configuration not stated) | ? | 0.1% | 3.16µM* | ? | nt | 21.2µM*
COc1ccc(S(=O)(=O)Nc2ccc(-n3cnnn3)cc2)cc1Br | 25.5% | -5.7% | 56.2µM* | -5.8% | -9.3 | -6.6%
